Several values for one entry are separate records, joined by “and”; a condition that tells them apart may be missing. Equal values may be shown once. Results filed as inconclusive are left out. Where a call stands in place of a potency, no number is given. Values without a mark were called inactive. Activity calls are given as the source filed them. The call rests on the fitted dose curve; in most records, active means well fitted cell-killing curve with a large enough effect in the repeat runs; inconclusive means weak or mixed curves, or effect the other way; inactive means no such curve, though single readings can be large or run the other way.
Potency means the concentration at half of the fitted maximal effect.

The nature of the test: qHTS assay for identifying genotoxic compounds that show differential cytotoxicity against isogenic chicken DT40 cell lines with known DNA damage response pathways - Rev3 mutant cell line (AID 743014). Further: nearly all actives have a fitted effect of over 55% in size. The note with it: chicken DT40 Rev3-/- viability, CellTiter-Glo, 40 h; series mostly up to 68.4 µM. From the text:
National Center for Advancing Translational Sciences [NCATS]
NIH Chemical Genomics Center [NCGC]
U.S. Environmental Protection Agency [EPA]
National Institutes of Environmental Health Sciences [NIEHS]
National Toxicology Program [NTP]
U.S. Food and Drug Administration [FDA]
DNA repair pathways play a critical role in cellular homeostasis by repairing DNA damage induced by endogenous processes and xenobiotics. Isogenic chicken DT40 cell lines deficient in different DNA repair pathways can be used to identify genotoxic compounds and aid in characterizing the nature of the DNA damage induced. Two DNA repair-deficient cell lines with disrupted genes, Rad54/Ku70 or Rev3, were used to screen the Tox21 10K compound library. Possible genotoxicity was based on the presence of a significant increase in cytotoxicity in one or more of the DNA repair-deficient cell lines compared to that observed in the parental DNA repair-proficient cell line. CellTiter Glo viability assay (Promega, Madison, WI) was used to measure cell viability in these cells after compound treatment. This assay includes the data from the Rev3 mutant cell line.
Tox21 Assay Protocol Summary:
300 DT40 mutant cells in 5 uL/well were dispensed into white, solid-bottom 1536-well plates using a Multidrop Combi (ThermoFisher Scientific, Waltham, MA) dispenser. After the assay plates were incubated at 37 C/5% CO2 for approximately 0.5 hour, 23 nL of compounds dissolved in DMSO, positive controls or DMSO only was transferred into the assay plate by a pintool work station (Kalypsys, San Diego, CA). The assay plates were incubated at 37 C/5% CO2 for 40 hours. After 5 uL per well of CellTiter-Glo reagent was added into each well of the assay plates, the plates were incubated for 30 min at room temperature and the luminescence intensity of the plates was measured using a ViewLux (PerkinElmer, Shelton, CT) plate reader.
Background: In qHTS, concentration-response curves come from the screen itself.
With `CC(=O)O[C@@]12CO[C@@H]1C[C@H](O)[C@@]1(C)C(=O)[C@H](O)C3=C(C)[C@@H](OC(=O)[C@H](O)[C@@H](NC(=O)OC(C)(C)C)c4ccccc4)C[C@@](O)([C@@H](OC(=O)c4ccccc4)[C@H]21)C3(C)C`, the Potency is 1.7 nM (active) and 1.9 nM (active). On to `O=C(CO)[C@@H](O)[C@H](O)[C@H](O)CO`, for which the Potency entry is “inactive”. Turning to `CN1[C@@H]2CC[C@H]1CC(OC(=O)C(O)c1ccccc1)C2` (stereo not given in full), the Potency entry was “inactive”. With `CC1(C)[C@@H]2CC[C@@]1(C)[C@H](O)C2`, the Potency result was “inactive”.

In the case of `CCCCc1ccc2c(n1)[C@@H](c1ccc(OC)cc1C[C@H](C)C(=O)O)[C@H](C(=O)O)[C@H]2c1ccc2c(c1)OCO2`, the Potency result is “inactive”. As for `CO/N=C(\C(=O)N[C@@H]1C(=O)N2C(C(=O)O)=C(CSc3nc(=O)c(O)nn3C)CS[C@H]12)c1csc(N)n1`, the Potency result is “inactive”. Turning to `NC(=O)N[C@@H](CCC(=O)O)C(=O)O`, the Potency entry was “inactive”. For `CC(CC=O)CC(C)(C)C` (stereo not given), the Potency result is “inactive”. With `CCCC(C)C(=O)OCC` (stereo not given), the Potency result was “inactive”. For the molecule `FB(F)F`, the Potency result was “inactive”. Turning to `CC/C=C\CCOC(C)OCC` (stereo not given), the Potency result was “inactive”.

Regarding `CO[C@@]1(NC(=O)CSC[C@@H](N)C(=O)O)C(=O)N2C(C(=O)O)=C(CSc3nnnn3C)CS[C@@H]21`, the Potency entry was “inactive”. Turning to `CO[Si](C)(OC)c1ccccc1`, the Potency entry is “inactive”.

As for `CCCCOCCOC(=O)CCCCCCCCC(=O)OCCOCCCC`, the Potency result is “inactive”. For `CCCCc1nc(Cl)c(CO)n1Cc1ccc(-c2ccccc2-c2nn[nH]n2)cc1`, the Potency entry was “inactive”.

As to `CCCCS(=O)(=O)N[C@@H](Cc1ccc(OCCCCC2CCNCC2)cc1)C(=O)O`, the Potency entry is “inactive”. With `Nc1ccn([C@@H]2O[C@H](CO)[C@@H](O)[C@@H]2O)c(=O)n1`, the Potency is 43.3 nM (active).

As for `CC(=O)NC(=O)c1ccccc1O`, the Potency result was “inactive”. With `CCCCCCCC1CCCC1=O` (stereo not given), the Potency result was “inactive”. As to `CCCC[N+](C)(CCCC)CCCC`, the Potency result was “inactive”. In the case of `CN(C)CCCN(C)CCCN(C)C`, the Potency result was “inactive”. On to `O=C(CO)[C@@H](O)[C@H](O)[C@@H](O)CO`, for which the Potency result is “inactive”.

For `CC12CCC(C(=O)C1=O)C2(C)C` (stereo not given), the Potency entry was “inactive”. `C=CCOCC(O)CO` (stereo not given): the Potency entry is “inactive”. As for `[O-][n+]1cccc(CO)c1`, the Potency result was “inactive”. For the molecule `CCC(=O)OCc1ccccc1`, the Potency result was “inactive”.

For the molecule `C=C(C)C(=O)OCC1CCCO1` (stereo not given), the Potency result is “inactive”. The same measure, in the same setting: under `O=CN(CCO)CCO` stands “inactive”; under `CN(C)[C@@H]1C(=O)C(C(=O)NCN2CCCC2)=C(O)[C@@]2(O)C(=O)C3=C(O)c4c(O)cccc4[C@@](C)(O)C3C[C@@H]12` (stereo not given in full), “inactive”. In the case of `CC(C)(N)C#N`, the Potency result was “inactive”. Same read-out and setting: under `C=CN1CCCCCC1=O` stands “inactive”; under `O=C(O)CNC(=O)c1ccccc1`, “inactive”. Consider `CC(C)CCCO`, for which the Potency entry was “inactive”.

Regarding `O=C(O)Cc1csc(-c2ccc(Cl)cc2)n1`, the Potency result was “inactive”. As to `CCCn1cc[n+](C)c1C`, the Potency result is “inactive”. Regarding `Cc1c(N)c(=O)n(-c2ccccc2)n1C`, the Potency result was “inactive”. `O=S(=O)(O)c1cccc2c(S(=O)(=O)O)cccc12`: the Potency entry was “inactive”. In the case of `Cc1ccc(-c2ncc(Cl)cc2-c2ccc(S(C)(=O)=O)cc2)cn1`, the Potency result was “inactive”. Still for that read-out and setting: under `CC(=O)N[C@H]1[C@H]([C@H](O)[C@H](O)CO)OC(C(=O)O)=C[C@@H]1N=C(N)N` stands “inactive”. Take `Cc1cc(C)c(N=Nc2c(O)c(S(=O)(=O)O)cc3cc(S(=O)(=O)O)ccc23)cc1C`: the activity, negative = cytotoxicity is 0.342% [at 8.53 µM].

The values are drawn from PubChem BioAssay (Tox21).
